Measurements as given in PubChem BioAssay (NCI).
Compounds without any hit were thinned out: in the full panel of roughly 83,000, 20% have a hit.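 In brief: 96-well plates, 48 h treatment, single concentration, percent growth endpoint.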 A number with no mark means an inactive call. Calls of active or inactive are those of the source. The calls were made as follows: active = growth percent below 10; inactive = the rest.

test system: MDA-MB-231 breast; assay: NCI-60 one-dose screen, 48 h (100 = growth as untreated, 0 = no growth, -100 = all killed); settings: 10 µM unless noted

| SMILES | growth |
| --- | --- |
| CC(=O)NNC(=O)c1sc(NC(C)=O)nc1C | 100% |
| Nc1ccc(S(=O)(=O)c2ccc(NO)cc2)cc1 | 98.3% |
| Cc1c(Cc2ccccc2)c(=O)oc2c(C)c(OCC(=O)n3nc(C#N)cc3N)ccc12 | 103% |
| NC(=O)CC(NC(=O)COc1ccc(Cl)cc1Cl)C(=O)O (stereo not given) | 105% |
| CCCCCCCCC1OC1CCCCCCCC(=O)O (stereo not given) | 94.6% |
| CC(=O)/C(=C/c1ccc(-c2ccccc2)cc1)C(=O)c1ccccc1 | 92.5% |
| COc1ccc(-c2nc(Nc3nc4ccccc4[nH]3)nc(N)c2C#N)cc1 | 91.9% |
| CCC(CCCN1C(=O)c2ccccc2C1=O)Nc1cc(OC)cc2cccnc12 (stereo not given) | 93.2% |
| CC(=O)OC1/C=C\CC/C=C\C1 (stereo not given) | 111% |
| CCc1ccc(C(=Nc2ccc(N(C)C(=O)CN3CCN(C)CC3)cc2)c2c(O)[nH]c3ccc(C(=O)OC)cc23)cc1 | -71% (active) |
| c1ccc2[nH]c(-c3ccc(OCCCCCOc4ccc(-c5nc6ccccc6[nH]5)cc4)cc3)nc2c1 | 40.5% |
| Oc1ccc(CN(Cc2ccc(C(F)(F)F)cc2)Cc2ccc(O)c3ncccc23)c2cccnc12 | 48.4% |
| COc1ccc2nc3cc(Cl)ccc3c(NCCCNC(C)=O)c2c1 | 56.8% |
| O=C(N/N=C\c1ccc(Cl)cc1)C(=O)N/N=C\c1ccc(Cl)cc1 | 91.3% |
| Cc1nc2c(nnn2-c2ccccc2)c2nc(-c3ccccc3)oc(=O)c12 | 109% |
| COC(=O)c1ccc2[nH]c(O)c(C(=Nc3ccc(N(C)C(=O)CN4CCN(C)CC4)cc3)c3ccc(N)cc3)c2c1 | 87.6% |
| Cc1nc(N)sc1C(=O)NCCO | 101% |
| CC(=O)Nc1nc(C)c(C(=O)N/N=C/N2CCOCC2)s1 | 109% |
| O=C(O)CC1Cc2ccccc2C1C(=O)O (stereo not given) | 105% |
| Cc1ccc2c(c1)C(=O)CCS2 | 94.2% |

| SMILES | growth |
| --- | --- |
| CCC(C)(C)c1ccc(OCCCCCCN2CCNCC2)cc1 | 78.5% |
| c1ccc(Nc2ccccn2)cc1 | 96.6% |
| Brc1ccc(-c2nc3ccccc3s2)cc1 | 82.4% |
| O=C1/C(=N\c2cc(=O)[nH]n2S(=O)(=O)c2ccccc2)Nc2ccccc21 | 96.5% |
| CCCC(C)c1cc(Cc2cc(Cl)cc(Cl)c2O)c(O)c(Cc2cc(Cl)cc(Cl)c2O)c1 (stereo not given) | -13.4% (active) |
| c1ccc(Nc2ncc3c(n2)-c2cccn2CC3)cc1 | 80.8% |
| CC1=C(C)C(=O)C(C(C)C2=C(C)C(=O)C(C)=C(C)C2=O)=C(C)C1=O | 94.2% |
| C=CCSc1nnc(COc2ccc3c(C)c(Cc4ccccc4)c(=O)oc3c2C)o1 | 104% |
| CCOc1nc(-c2ccccc2)cc2c(O)c(C(=O)N/N=C/c3ccccc3O)[nH]c(=O)c12 | 101% |
| CC(=O)Nc1nc(C)c(C(=O)NNC(=O)Nc2ccccc2)s1 | 89.6% |
| c1cc[c]([Bi]([c]2ccccc2)[c]2ccccc2)cc1 | 95.2% |
| COc1cc(NC(=O)CSc2nc3ccc(Cl)cc3c(=O)n2-c2ccc(F)cc2)cc(OC)c1OC | 64.7% |
| CC(=O)Nc1nc(C)c(C(=O)NN)s1 | 99% |
| COC(=O)C(C)[C@H]1CC[C@@H]2[C@]1(C)CC=C1[C@]23C=C[C@]2(C[C@@H](OC(C)=O)CC[C@]12C)C(C(=O)OC)C3C(=O)OC (stereo not given in full) | 89.5% |
| Cc1nc2c(nnn2-c2ccccc2)c2nc(-c3ccc(Cl)cc3)oc(=O)c12 | 119% |
| CCCCCCCCC/C(=N\NC(=O)c1ccncc1)c1ccc(O)c(O)c1O | 47.9% |
| CNCCCNCCCCNCCCN1C(=O)c2ccc3c4c(ccc(c24)C1=O)C(=O)N(CCCNCc1ccccc1OC)C3=O | 47.3% |
| Cc1nc(NC(=S)Nc2ccc(F)cc2)sc1C(=O)NNC(=S)Nc1ccc(F)cc1 | 77.9% |
| CCOc1ccc(/C=N/NC(=O)c2cccc3ccccc23)cc1OCC | 96% |
| O=C(/C=C/c1ccc(Br)cc1)c1ccccc1 | 101% |

test system: RXF 393 renal; assay: as above; settings: 10 µM unless noted

| SMILES | growth |
| --- | --- |
| CC(=O)NNC(=O)c1sc(NC(C)=O)nc1C | 112% |
| Nc1ccc(S(=O)(=O)c2ccc(NO)cc2)cc1 | 53.7% |
| Cc1c(Cc2ccccc2)c(=O)oc2c(C)c(OCC(=O)n3nc(C#N)cc3N)ccc12 | 119% |
| NC(=O)CC(NC(=O)COc1ccc(Cl)cc1Cl)C(=O)O (stereo not given) | 108% |
| CCCCCCCCC1OC1CCCCCCCC(=O)O (stereo not given) | 101% |
| CC(=O)/C(=C/c1ccc(-c2ccccc2)cc1)C(=O)c1ccccc1 | 90.6% |
| COc1ccc(-c2nc(Nc3nc4ccccc4[nH]3)nc(N)c2C#N)cc1 | 134% |
| CCC(CCCN1C(=O)c2ccccc2C1=O)Nc1cc(OC)cc2cccnc12 (stereo not given) | -5.08% (active) |
| CC(=O)OC1/C=C\CC/C=C\C1 (stereo not given) | 110% |
| CCc1ccc(C(=Nc2ccc(N(C)C(=O)CN3CCN(C)CC3)cc2)c2c(O)[nH]c3ccc(C(=O)OC)cc23)cc1 | -96.8% (active) |
| c1ccc2[nH]c(-c3ccc(OCCCCCOc4ccc(-c5nc6ccccc6[nH]5)cc4)cc3)nc2c1 | -74.2% (active) |
| Oc1ccc(CN(Cc2ccc(C(F)(F)F)cc2)Cc2ccc(O)c3ncccc23)c2cccnc12 | 11.2% |
| COc1ccc2nc3cc(Cl)ccc3c(NCCCNC(C)=O)c2c1 | 32.9% |
| O=C(N/N=C\c1ccc(Cl)cc1)C(=O)N/N=C\c1ccc(Cl)cc1 | 118% |
| Cc1nc2c(nnn2-c2ccccc2)c2nc(-c3ccccc3)oc(=O)c12 | 109% |
| COC(=O)c1ccc2[nH]c(O)c(C(=Nc3ccc(N(C)C(=O)CN4CCN(C)CC4)cc3)c3ccc(N)cc3)c2c1 | 56.7% |
| Cc1nc(N)sc1C(=O)NCCO | 106% |
| CC(=O)Nc1nc(C)c(C(=O)N/N=C/N2CCOCC2)s1 | 119% |
| O=C(O)CC1Cc2ccccc2C1C(=O)O (stereo not given) | 105% |
| Cc1ccc2c(c1)C(=O)CCS2 | 115% |

| SMILES | growth |
| --- | --- |
| CCC(C)(C)c1ccc(OCCCCCCN2CCNCC2)cc1 | 35.9% |
| c1ccc(Nc2ccccn2)cc1 | 113% |
| Brc1ccc(-c2nc3ccccc3s2)cc1 | 96% |
| O=C1/C(=N\c2cc(=O)[nH]n2S(=O)(=O)c2ccccc2)Nc2ccccc21 | 101% |
| CCCC(C)c1cc(Cc2cc(Cl)cc(Cl)c2O)c(O)c(Cc2cc(Cl)cc(Cl)c2O)c1 (stereo not given) | -10% (active) |
| c1ccc(Nc2ncc3c(n2)-c2cccn2CC3)cc1 | 97.8% |
| CC1=C(C)C(=O)C(C(C)C2=C(C)C(=O)C(C)=C(C)C2=O)=C(C)C1=O | 11.3% |
| C=CCSc1nnc(COc2ccc3c(C)c(Cc4ccccc4)c(=O)oc3c2C)o1 | 114% |
| CCOc1nc(-c2ccccc2)cc2c(O)c(C(=O)N/N=C/c3ccccc3O)[nH]c(=O)c12 | 81.3% |
| CC(=O)Nc1nc(C)c(C(=O)NNC(=O)Nc2ccccc2)s1 | 121% |
| c1cc[c]([Bi]([c]2ccccc2)[c]2ccccc2)cc1 | 101% |
| COc1cc(NC(=O)CSc2nc3ccc(Cl)cc3c(=O)n2-c2ccc(F)cc2)cc(OC)c1OC | 80.2% |
| CC(=O)Nc1nc(C)c(C(=O)NN)s1 | 104% |
| COC(=O)C(C)[C@H]1CC[C@@H]2[C@]1(C)CC=C1[C@]23C=C[C@]2(C[C@@H](OC(C)=O)CC[C@]12C)C(C(=O)OC)C3C(=O)OC (stereo not given in full) | 102% |
| Cc1nc2c(nnn2-c2ccccc2)c2nc(-c3ccc(Cl)cc3)oc(=O)c12 | 104% |
| CCCCCCCCC/C(=N\NC(=O)c1ccncc1)c1ccc(O)c(O)c1O | 19.2% |
| CNCCCNCCCCNCCCN1C(=O)c2ccc3c4c(ccc(c24)C1=O)C(=O)N(CCCNCc1ccccc1OC)C3=O | 20.1% |
| Cc1nc(NC(=S)Nc2ccc(F)cc2)sc1C(=O)NNC(=S)Nc1ccc(F)cc1 | 94% |
| CCOc1ccc(/C=N/NC(=O)c2cccc3ccccc23)cc1OCC | 109% |
| O=C(/C=C/c1ccc(Br)cc1)c1ccccc1 | 98.7% |
